# Assay outcomes from PubChem BioAssay.
# A selection: hits, their analogues and other compounds. The true share with any hit is near 9.3%.
# ELG1 genotoxic: induces genotoxicity in HEK293T cells with luciferase-tagged ELG1. HEK293T ELG1-luciferase reporter, luminescence, 16 h. actives 1.3% (n = 330,000). Potency, µM (highest dose often 46 µM), for inactives: at the top dose activity change, positive = activation, hits mostly activators; further: % of control where 0% means no effect; nearly all actives have a fitted effect of over 60% in size
#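 16 hr compound incubation (37 °C, 5% CO2) of HEK293T cells carrying luciferase-tagged ELG1; luciferase then measured by ONE-Glo luminescence after 30 min at RT.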
# ELG1 repair inh: inhibitors of ELG1-dependent DNA repair in HEK293T cells; HEK293T ELG1-luciferase reporter, luminescence, 16 h; DNA damage induced by 5-fluorouridine; Potency, µM (series often up to 46.1 µM), for the others: at the top dose activity change, negative = inhibition, hits mostly inhibitors; actives 2.3% (n = 330,000); further: on the % scale 0 is the no-effect control and ±100 the full control effect; nearly all actives have a fitted effect of over 55% in size
#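 Quantitative HTS, concentration-response format. 2,000 cells/well co-treated with 5-fluorouridine and compound, 16 hr in 5% CO2 at 37 °C; ONE-Glo luminescence read after 30 min.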
# Rab9 promoter act: activators of Rab9 promoter; actives 2.8% (n = 320,000); Potency, µM (titrated, usually from 9.22 µM), for the others: at the highest dose activation, negative = inhibition, hits mostly activators; AID 485297; Huh7 Rab9 promoter-luciferase reporter, luminescence, 24 h; further: % of control where 0% means no effect; nearly all actives have a fitted effect of over 60% in size
#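 Luciferase signal after 10 min detection reagent at ambient indicates Rab9 promoter upregulation; stably transfected Huh7 cells were treated 24 h with compound in DMSO at 37 °C, 5% CO2.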
# FLuc modulator: inhibits or activates purified firefly luciferase, miR-21 counter-screen; P08659; purified FLuc, Km substrates, luminescence inhibition; Potency, µM (titrated, usually from 57.5 µM), inactives show at the highest dose activity change, negative = inhibition, most hits filed as inhibitors; actives 6.9% (n = 360,000); AID 588342;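 further: plate controls were vehicle for no effect and reference inhibitor for full effect; nearly all actives have a fitted effect of over 55% in size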
# Target sequence (P08659 whole entry, looked up): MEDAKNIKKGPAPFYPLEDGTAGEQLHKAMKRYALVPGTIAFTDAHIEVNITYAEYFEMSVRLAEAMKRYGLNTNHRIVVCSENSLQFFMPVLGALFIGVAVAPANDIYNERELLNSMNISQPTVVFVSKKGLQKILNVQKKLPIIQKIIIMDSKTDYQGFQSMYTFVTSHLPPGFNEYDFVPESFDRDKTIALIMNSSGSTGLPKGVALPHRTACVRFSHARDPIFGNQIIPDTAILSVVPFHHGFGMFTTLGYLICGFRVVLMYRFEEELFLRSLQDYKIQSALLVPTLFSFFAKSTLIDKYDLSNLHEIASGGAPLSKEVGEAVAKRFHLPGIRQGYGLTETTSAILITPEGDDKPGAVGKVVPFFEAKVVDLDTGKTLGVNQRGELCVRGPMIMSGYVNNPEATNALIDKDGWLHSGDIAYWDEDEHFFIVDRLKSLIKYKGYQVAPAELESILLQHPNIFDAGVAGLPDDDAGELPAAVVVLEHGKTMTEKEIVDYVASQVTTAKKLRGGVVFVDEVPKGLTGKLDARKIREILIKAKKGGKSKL
#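 Purified P. pyralis luciferase, 10 nM final, with Km-level 10 uM D-luciferin and 10 uM ATP in 50 mM Tris acetate pH 7.5, 10 mM Mg acetate, 0.01% Tween-20, 0.05% BSA; 6-point qHTS titration about 60 µM downward; luminescence read.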
# SMN2 splice up: increases expression of the SMN2 splice variant; HEK293 SMN2-luciferase splicing reporter, luminescence, 30-36 h; Potency, µM (series often up to 46.1 µM), without a hit: top-dose activity change, positive = activation, usual class: activators; actives 2.8% (n = 210,000); further: % of control where 0% means no effect; nearly all actives have a fitted effect of over 55% in size
#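 qHTS luciferase splicing reporter: luminescence rises when SMN2 exon 7 is included in transfected HEK293 cells. Compound exposure lasted 30-36 h at 37C, with 4.5 mM final sodium butyrate as control, followed by a ONE-Glo read.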
# NPC1 prom act: activators of NPC1 promoter; Huh7 NPC1 promoter luciferase reporter, 24 h; Potency, µM (titrated, usually from 9.22 µM), inactives show at the highest dose activation, hits mostly activators; actives 2.4% (n = 320,000); further: % of control where 0% means no effect; nearly all actives have a fitted effect of over 60% in size
#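 NPC1 promoter–luciferase Huh7 cells; 24 h compound; luminescence.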
# The depositor's hits bear a star; ? = inconclusive; nt = no result shown. The call rests on the fitted dose curve; in most records, active means well fitted curve in the direction sought with a large enough effect; inconclusive means small, poorly fitted or top-dose-only effect, or another doubt; inactive means no such curve, though single readings can be large; an effect the other way counts as inactive or inconclusive. Potency means the concentration at half of the fitted maximal effect.
SMILES,ELG1 genotoxic,ELG1 repair inh,Rab9 promoter act,FLuc modulator,SMN2 splice up,NPC1 prom act
COc1ccc(-c2nc3cc(NC(=O)c4cc5ccccc5o4)ccc3o2)cc1,nt,nt,nt,-3.7%,-2.3%,nt
COc1ccc(-n2cc3ccc([N+](=O)[O-])cc3n2)cc1,?,?,0.447µM*,0.953µM*,nt,0.708µM*
c1cnc(SCCOc2ccc3c(c2)CCC3)nc1,4.61µM*,?,1.58µM*,1.69µM*,12.6µM*,2.82µM*
O=C(c1cc(-c2cccc(Cl)c2)on1)N1CCCCCC1,20.6µM*,?,2.82µM*,10.7µM*,nt,2.51µM*
COc1ccc(-c2cc(-c3ccccc3O)[nH]n2)cc1OC,20.6µM*,?,3.98µM*,2.39µM*,?,?
NC(=O)CSc1nc2ccc(NC(=O)COc3ccccc3)cc2s1,nt,nt,nt,-17.9%,nt,nt
CN1CCN(C(=O)c2cc3ccccc3[nH]2)CC1,0.2%,-0.5%,-0.9%,-10.2%,nt,-0.2%
CCN(CC)c1ccc(/C=N/Nc2nn[nH]n2)cc1,5.6%,?,2.2%,16.9µM*,nt,1.5%
O=C(Nc1ccccc1C(=O)Nc1ccccc1)c1ccco1,3.6%,16.4%,-1.4%,-1.9%,nt,-0.5%
COc1ccc(/C=N/NC(=O)c2nc(-c3ccccc3)n(-c3ccccc3)n2)cc1,-2.1%,-23.9%,-6.5%,15.1µM*,3.8%,-4.8%
COc1cc(Cl)cc(C=O)c1OCC(=O)O,3.6%,8.3%,-1.0%,-2.6%,nt,-0.8%
Cn1cccc1C(=O)OCC(=O)NCCCc1ccccc1,0.9%,?,nt,nt,nt,nt
COC(=O)c1cc(OC)c(OC)cc1NC(=O)Nc1ccc(OC)cc1,0.5%,-3.1%,-1.7%,2.5%,-8.3%,-3.7%
CCOC(=O)N1CCC(n2c(SCC(=O)OCc3ccccc3)nc3ccsc3c2=O)CC1,-16.5%,23.1µM*,-1.5%,0.6%,-23.1%,0.3%
COc1ccc(NC(=O)Cn2c(SCc3c(F)cccc3Cl)nc3ccncc32)cc1OC,nt,nt,nt,?,-0.5%,nt
O=C(Nc1nnc(Cc2ccccc2)s1)c1cccs1,?,?,1.78µM*,?,12.1%,?
COc1ccc(C)cc1NC(=O)Nc1ccc(C(=O)N2CCCC2)cc1,18.3%,?,29.5%,13.5µM*,nt,22.6%
O=C(O)Cn1nnc(-c2ccc(OCc3ccccc3Cl)cc2)n1,4.7%,12.8%,-2.9%,19µM*,nt,2.1%
COc1cccc(NC(=O)Nc2ccc(Br)cn2)c1,?,?,3.16µM*,?,nt,?
Fc1cccc(Nc2ncnc3sccc23)c1,0.0%,-20.2%,?,-17.7%,nt,0.2%
Cc1cc(=O)n2[nH]c(N)c(N=Nc3ccccc3F)c2n1,-9.1%,-7.2%,-1.5%,?,-21.5%,-4.0%
O=C(NCCc1ccccc1)/C(=C\c1cccc([N+](=O)[O-])c1)NC(=O)c1ccco1,2.7%,3.5%,8.0%,-2.9%,nt,2.7%
C/C(=N/OC(=O)c1ccc(Cl)cc1Cl)c1oc(C)nc1C,-1.1%,-4.9%,7.1%,7.57µM*,nt,-3.4%
CCCC1CCC(c2nc(-c3cccnc3)no2)CC1 (configuration not stated),14.5%,?,?,23.9µM*,-2.7%,24.4%
C/C(=N\NC(=O)c1c[nH]c2ccccc12)c1ccco1,7.94µM*,?,3.98µM*,12µM*,14.1µM*,5.62µM*
SMILES,ELG1 genotoxic,ELG1 repair inh,Rab9 promoter act,FLuc modulator,SMN2 splice up,NPC1 prom act
Cc1cccc(NC(=S)NNC(=O)c2ccccc2Br)c1,9.5%,?,3.16µM*,?,12.6µM*,21.6%
CCOC(=O)N1CCC(N2Cc3cccc(C(=O)NCc4ccc(C)cc4)c3C2=O)CC1,-5.3%,16.4µM*,-3.4%,-0.5%,-11.0%,-3.9%
c1ccc(-c2csc(-c3cccnc3)n2)cc1,14.0%,?,?,19µM*,nt,17.0%
O=[N+]([O-])c1cccnc1NCCc1ccccc1,?,?,3.16µM*,10.7µM*,nt,?
COc1c(C)cc(S(=O)(=O)Nc2cccc(-c3ccc(N4CCOCC4)nn3)c2)c(C)c1C,nt,nt,nt,15.1µM*,nt,nt
C=CCn1c(=O)c(C(=O)Nc2ccccc2C(=O)OCC)c(O)c2ccccc21,-6.1%,10.4%,6.6%,6.2%,0.8%,7.9%
O=C(NCCCn1ccnc1)c1cn(-c2ccccc2)nc1-c1ccc(F)cc1,4.5%,1.3%,8.7%,10.7µM*,12.1%,8.7%
CCOc1ccc(-c2noc(-c3ccncc3)n2)cc1OCC,16.6%,?,0.6%,1.6%,13.6%,-1.3%
CCNC(=O)NC1(C(=O)N2CCC(Cc3ccccc3)CC2)CCCCC1,-0.4%,1.8%,-3.4%,-4.1%,nt,-1.9%
O=c1c2cnn(-c3ccc(F)cc3)c2ncn1Cc1ccccc1Cl,nt,nt,nt,-0.5%,-1.3%,nt
CCOC(=O)N1CCC(NC(=O)c2cc3c(C)nc4ccccc4c3o2)CC1,-11.2%,13µM*,1.0%,-1.7%,-33.9%,-3.7%
COc1cc(NC(=O)c2ccc3c(c2)C(=O)N(CCC(C)C)C3=O)c(C(=O)O)cc1OC,-2.1%,-3.6%,3.2%,?,nt,-2.4%
COc1ccccc1/C=C\C=N\NC(=O)CCn1nnc2ccccc21,-3.2%,-17.5%,-2.9%,-17.8%,9.7%,7.6%
COc1cccc(C(=O)Nc2ccc(-c3nnc(-c4ccco4)o3)cc2)c1,16.0%,-10.2%,28.2%,0.3%,-24.8%,-3.6%
Cc1csc(NC(=O)c2ccc(COc3ccccc3)o2)n1,1.5%,?,?,16.9µM*,nt,1µM*
CCOc1ccc(N2CC(C(=O)NC3=NCCS3)CC2=O)cc1 (configuration not stated),-1.6%,9.8%,-0.9%,3.1%,nt,-5.6%
OC(CN1CCN(c2ccc(C(F)(F)F)cn2)CC1)c1ccccc1 (configuration not stated),3.0%,?,-3.7%,-0.6%,nt,-3.6%
COc1ccc(CNC(=O)c2cc3c(C)nc4ccccc4c3o2)c(OC)c1,1.4%,5.8µM*,-25.8%,3.7%,-91.4%,-14.8%
Cc1ccc(N(CC(=O)Nc2ccc3c(c2)OCCO3)S(=O)(=O)c2c(C)noc2C)cc1,-6.9%,16.4µM*,-1.5%,-1.1%,-22.2%,1.4%
COc1ccccc1NC(=O)CSc1oc(-c2ccco2)nc1S(=O)(=O)c1ccc(C)cc1,nt,nt,nt,2.0%,4.8%,nt
CCN(C(=O)Cn1cc(C(=O)C(=O)N2CCOCC2)c2ccccc21)c1ccccc1,-1.7%,-1.7%,2.4%,-0.3%,nt,-2.0%
Cc1ccccc1C(=O)Nc1nnc(SCc2cc(=O)c3c(C)ccc(C)c3[nH]2)s1,nt,nt,nt,-13.3%,nt,nt
